About 140 (0.14%) of roughly 97,000 compounds were called active. The full list was thinned out, with actives kept by preference. Values without a mark were called inactive.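 Rule for the calls: active = inhibition above the screen-wide mean inhibition plus 3 SD (cut at about 15% in these data); inactive = the rest.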
The molecules below were run against Ephrin type-B receptor 4 (Homo sapiens) (UniProt P54760) (assay: blockers of EphB4 ligand binding – biochemical, TNYL-RAW peptide probe, fluorescence polarization, primary screen (AID 720;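 note: 0% = DMSO wells and 100% = excess unlabeled TNYL-RAW peptide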)). Details: EphB4 LBD / TNYL-RAW-Alexa532 peptide, at 7 µM, hits give high values.
Ephrin type-B receptor 4 (Homo sapiens), sequence (P54760 whole entry, looked up, the tested form may be a part): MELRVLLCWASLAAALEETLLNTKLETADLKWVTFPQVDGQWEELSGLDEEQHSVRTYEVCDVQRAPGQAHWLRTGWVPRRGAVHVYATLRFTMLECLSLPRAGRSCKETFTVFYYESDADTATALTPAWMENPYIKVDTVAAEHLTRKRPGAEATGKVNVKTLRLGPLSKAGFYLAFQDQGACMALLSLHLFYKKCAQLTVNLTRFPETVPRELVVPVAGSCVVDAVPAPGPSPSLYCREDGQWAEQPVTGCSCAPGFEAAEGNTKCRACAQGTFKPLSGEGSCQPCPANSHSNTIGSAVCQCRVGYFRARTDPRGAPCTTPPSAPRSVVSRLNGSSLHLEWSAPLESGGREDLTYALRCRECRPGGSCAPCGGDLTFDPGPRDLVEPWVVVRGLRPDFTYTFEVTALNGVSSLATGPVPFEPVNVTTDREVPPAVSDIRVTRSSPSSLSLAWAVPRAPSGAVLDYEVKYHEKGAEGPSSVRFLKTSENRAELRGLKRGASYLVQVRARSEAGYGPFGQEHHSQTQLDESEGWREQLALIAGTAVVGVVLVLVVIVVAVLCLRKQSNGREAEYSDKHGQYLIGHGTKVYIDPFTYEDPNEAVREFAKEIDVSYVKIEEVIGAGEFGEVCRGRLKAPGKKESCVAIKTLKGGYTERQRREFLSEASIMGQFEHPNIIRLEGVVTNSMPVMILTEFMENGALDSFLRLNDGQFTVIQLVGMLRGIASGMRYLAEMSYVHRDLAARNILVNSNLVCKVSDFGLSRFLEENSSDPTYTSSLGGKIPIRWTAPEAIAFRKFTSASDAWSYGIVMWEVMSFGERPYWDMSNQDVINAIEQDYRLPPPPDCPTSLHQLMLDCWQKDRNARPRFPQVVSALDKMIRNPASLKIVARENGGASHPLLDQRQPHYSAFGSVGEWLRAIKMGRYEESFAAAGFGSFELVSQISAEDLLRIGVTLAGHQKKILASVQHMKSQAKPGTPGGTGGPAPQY

Row | Structure (SMILES) | inhibition
1 | CC(=O)c1ccc(OC(NC(=O)Cc2ccccc2)C(Cl)(Cl)Cl)cc1 (stereo not given) | 0.16%
2 | CCc1cccc2c(C#N)cn(CC(=O)N3CCOCC3)c12 | 21.5% (active)
3 | OC(Cn1c2ccccc2c2ccccc21)C[n+]1ccccc1 (stereo not given) | -2.91%
4 | CCC(=O)CC(c1ccc([N+](=O)[O-])cc1)c1c(O)c2ccccc2oc1=O (stereo not given) | 0.56%
5 | CC(=O)Nc1ccccc1C(=O)OCC(=O)c1cccc2ccccc12 | -0.92%

Source: PubChem BioAssay AID720 (The Scripps Research Institute Molecular Screening Center, 2007)
